# Experimental data taken from PubChem BioAssay AID1508601 (ICCB-Longwood Screening Facility, Harvard Medical School, 2020).
# The campaign covered roughly 5,700 compounds. About 85 (1%) were called active. Rule as the data show it: active = p53-positive nuclei above about 36% (passing the limit was not always enough); inactive = the rest. Many of the other results were omitted from the sample, so actives are more common in it than they were.
# Assays:
# [1] = nuclear p53 accumulation, HPV+ cells – imaging, p53-positive nuclei imaging, 24 h, 48 h (AID 1508601); conditions: 24/48 h
# [2] = target: Cellular tumor antigen p53 (Homo sapiens) (UniProt P04637); assay: as above; conditions: 24/48 h, stronger effect = higher value
# [3] = measured here: cell number at 24 h, Library stock concentration: 80 uM
# [4] = measured here: cell number at 24 h, Library stock concentration: 400 uM
# [5] = measured here: cell number at 24 h, Library stock concentration: 2 mM
# [6] = measured here: cell number at 24 h, Library stock concentration: 10 mM
# [7] = measured here: cell number at 48 h, Library stock concentration: 80 uM
# [8] = measured here: cell number at 48 h, Library stock concentration: 400 uM
# [9] = measured here: cell number at 48 h, Library stock concentration: 2 mM
# [10] = measured here: cell number at 48 h, Library stock concentration: 10 mM
# [11] = Library stock concentration: 80 uM
# [12] = Library stock concentration: 400 uM
# [13] = Library stock concentration: 2 mM
# [14] = Library stock concentration: 10 mM
# [15] = measured here: p53 positive nuclei at 24 h, Library stock concentration: 80 uM
# [16] = measured here: p53 positive nuclei at 24 h, Library stock concentration: 400 uM
# [17] = measured here: p53 positive nuclei at 24 h, Library stock concentration: 2 mM
# [18] = measured here: p53 positive nuclei at 24 h, Library stock concentration: 10 mM
# [19] = measured here: cell number at 24 h, concentration not given here
# [20] = measured here: cell number at 48 h, concentration not given here
# [21] = measured here: p53 positive nuclei at 24 h, concentration not given here
# Sequence of Cellular tumor antigen p53 (Homo sapiens) (P04637 whole entry, looked up): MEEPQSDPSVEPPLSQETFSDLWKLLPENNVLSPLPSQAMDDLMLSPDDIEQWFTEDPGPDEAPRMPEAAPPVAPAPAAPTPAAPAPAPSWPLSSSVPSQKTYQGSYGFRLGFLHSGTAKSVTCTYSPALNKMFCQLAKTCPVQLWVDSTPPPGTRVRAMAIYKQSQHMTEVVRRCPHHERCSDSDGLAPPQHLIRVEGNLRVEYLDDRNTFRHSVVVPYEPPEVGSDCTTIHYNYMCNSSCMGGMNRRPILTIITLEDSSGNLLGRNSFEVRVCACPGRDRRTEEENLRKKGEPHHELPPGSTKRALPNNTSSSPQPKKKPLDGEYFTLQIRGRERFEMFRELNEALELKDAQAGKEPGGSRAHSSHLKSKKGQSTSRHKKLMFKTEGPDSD
compound,measurement,setting,value
CCN1CCN(Cc2ccc(Nc3ncc4c(n3)N(C)c3ccccc3C(=O)N4C)cc2C(F)(F)F)CC1,"nuclei count, normalised",[1]; [3],77.9%
same,"nuclei count, normalised",[1]; [4],81%
same,"nuclei count, normalised",[1]; [5],52.5%
same,"nuclei count, normalised",[1]; [6],35.9%
same,"nuclei count, normalised",[1]; [7],81.7%
same,"nuclei count, normalised",[1]; [8],83.6%
same,"nuclei count, normalised",[1]; [9],35.4%
same,"nuclei count, normalised",[1]; [10],19.9%
same,"p53-positive nuclei, normalised",[2]; [11],-0.0235% (inactive)
same,"p53-positive nuclei, normalised",[2]; [12],-0.051% (inactive)
same,"p53-positive nuclei, normalised",[2]; [13],1.78% (inactive)
same,"p53-positive nuclei, normalised",[2]; [14],22.4% (inactive)
same,"p53-positive nuclei, normalised",[2]; [15],-0.148%
same,"p53-positive nuclei, normalised",[2]; [16],-0.0416%
same,"p53-positive nuclei, normalised",[2]; [17],-0.148%
same,"p53-positive nuclei, normalised",[2]; [18],33.5%
CC1CCO[C@H]2Cn3cc(C(=O)NCc4ccc(F)cc4F)c(=O)c(O)c3C(=O)N12 (some centres undefined),"nuclei count, normalised","[1]; measured here: cell number at 24 h, Library stock concentration: 3.33 mM",106%
same,"nuclei count, normalised","[1]; measured here: cell number at 48 h, Library stock concentration: 3.33 mM",103%
same,"p53-positive nuclei, normalised",[2]; Library stock concentration: 3.33 mM,-0.143% (inactive)
same,"p53-positive nuclei, normalised","[2]; measured here: p53 positive nuclei at 24 h, Library stock concentration: 3.33 mM",-0.188%
CCCCC[C@H](O)/C=C/[C@H]1C2CC(CO2)[C@@H]1C/C=C\CCCC(=O)O (some centres undefined),"nuclei count, normalised",[1]; [19],83.4%
same,"nuclei count, normalised",[1]; [20],84.7%
same,"p53-positive nuclei, normalised",[2]; concentration not given here,0.109% (inactive)
same,"p53-positive nuclei, normalised",[2]; [21],0.00988%
CCN(CC)C(=O)N1CCN(C)CC1,"nuclei count, normalised",[1]; [19],108%
same,"nuclei count, normalised",[1]; [20],102%
same,"p53-positive nuclei, normalised",[2]; concentration not given here,0.000717% (inactive)
same,"p53-positive nuclei, normalised",[2]; [21],-0.0826%
CN1CCN(C(=S)SSC(=S)N2CCN(C)CC2)CC1,"nuclei count, normalised",[1]; [3],108%
same,"nuclei count, normalised",[1]; [4],109%
same,"nuclei count, normalised",[1]; [5],60.3%
same,"nuclei count, normalised",[1]; [6],52.3%
same,"nuclei count, normalised",[1]; [7],109%
same,"nuclei count, normalised",[1]; [8],109%
same,"nuclei count, normalised",[1]; [9],53.9%
same,"nuclei count, normalised",[1]; [10],37.3%
same,"p53-positive nuclei, normalised",[2]; [11],-0.131% (inactive)
same,"p53-positive nuclei, normalised",[2]; [12],-0.138% (inactive)
same,"p53-positive nuclei, normalised",[2]; [13],39.2% (active)
same,"p53-positive nuclei, normalised",[2]; [14],89.9% (active)
same,"p53-positive nuclei, normalised",[2]; [15],-0.116%
same,"p53-positive nuclei, normalised",[2]; [16],-0.0641%
same,"p53-positive nuclei, normalised",[2]; [17],99.7%
same,"p53-positive nuclei, normalised",[2]; [18],111%
